# Results: PubChem BioAssay
# Unmarked numbers belong to inactive results. Where a call stands in place of a potency, no number is given. For some assays here: Potency and affinity values are given separately. Calls of active or inactive are those of the source. Unless noted, the rule behind the calls is not given here.
# Key:
# [1] = antimalarial activity against Dd2 strain (AID 2302;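 active = growth inhibition above 50% at the single 2 µM test dose, taken to imply half-maximal potency below 2 µM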); conditions: P. falciparum Dd2 in RBCs, LDH growth readout, 72 h; at 2 µM; stronger effect = higher value
# [2] = HepG2 cytotoxicity, primary screen, cytotoxicity control for P. falciparum antimalarial project, cell-based, ATP luminescence (AID 2303;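 active = inhibition above 50%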); conditions: HepG2 viability, 24-48 h, at 10 µM, stronger effect = higher value
# [3] = molecular target: L-lactate dehydrogenase (Plasmodium falciparum (isolate CDC / Honduras)) (UniProt Q27743); assay: PfLDH activity inhibition – cell lysate, 3D7 strain, counter-screen for P. falciparum growth inhibition project (AID 2304); conditions: P. falciparum 3D7 crude extract, LDH APAD/NBT absorbance; at 2 µM; stronger effect = higher value
# Sequence of L-lactate dehydrogenase (Plasmodium falciparum (isolate CDC / Honduras)) (Q27743 whole entry, looked up): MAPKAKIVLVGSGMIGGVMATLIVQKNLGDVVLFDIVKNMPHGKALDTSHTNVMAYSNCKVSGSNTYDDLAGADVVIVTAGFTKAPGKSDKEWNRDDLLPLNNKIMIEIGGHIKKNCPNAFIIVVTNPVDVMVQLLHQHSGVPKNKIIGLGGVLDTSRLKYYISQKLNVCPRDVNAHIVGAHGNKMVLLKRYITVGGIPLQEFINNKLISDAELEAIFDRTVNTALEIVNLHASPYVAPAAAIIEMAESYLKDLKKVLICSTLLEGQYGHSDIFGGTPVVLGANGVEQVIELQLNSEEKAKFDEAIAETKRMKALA
# [4] = inhibition of 3D7 malaria parasite growth – strain 3D7 (AID 2306); conditions: P. falciparum 3D7 erythrocytic growth, LDH absorbance, 72 h; at 2 µM; stronger effect = higher value
# [5] = molecular target: Calcium-dependent protein kinase 1 (Plasmodium falciparum (isolate 3D7)) (UniProt P62344); assay: PfCDPK1 kinase inhibitors, biochemical, TCAMS library (AID 1159585; cut-off not given, nearly all actives have IC50 up to about 0.98 µM;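 note: inhibitors leave more ATP so luminescence rises with inhibition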); conditions: recombinant PfCDPK1, Kinase-Glo ATP depletion luminescence
# Sequence of Calcium-dependent protein kinase 1 (Plasmodium falciparum (isolate 3D7)) (P62344 whole entry, looked up): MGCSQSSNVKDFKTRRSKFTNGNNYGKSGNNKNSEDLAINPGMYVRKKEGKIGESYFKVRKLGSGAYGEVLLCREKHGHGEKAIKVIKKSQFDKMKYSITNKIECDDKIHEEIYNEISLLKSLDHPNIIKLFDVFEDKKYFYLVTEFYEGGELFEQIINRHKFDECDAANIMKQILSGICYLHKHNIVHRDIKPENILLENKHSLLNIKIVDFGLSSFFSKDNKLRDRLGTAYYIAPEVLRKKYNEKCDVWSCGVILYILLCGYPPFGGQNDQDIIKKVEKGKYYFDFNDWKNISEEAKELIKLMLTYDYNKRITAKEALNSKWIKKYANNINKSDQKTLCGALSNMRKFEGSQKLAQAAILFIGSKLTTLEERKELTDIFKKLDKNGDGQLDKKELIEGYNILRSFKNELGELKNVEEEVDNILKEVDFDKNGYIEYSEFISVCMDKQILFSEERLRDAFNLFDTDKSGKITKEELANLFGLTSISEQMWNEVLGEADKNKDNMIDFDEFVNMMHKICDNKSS
# [6] = molecular target: Plasmodium falciparum protein kinase 6 (PK6, PF3D7_1337100) (UniProt Q8IDW1); assay: PfPK6 kinase inhibitors, biochemical, TCAMS library (AID 1159586); conditions: recombinant PfPK6, Kinase-Glo ATP depletion luminescence
# Sequence of Plasmodium falciparum protein kinase 6 (PK6, PF3D7_1337100) (Q8IDW1 1-305): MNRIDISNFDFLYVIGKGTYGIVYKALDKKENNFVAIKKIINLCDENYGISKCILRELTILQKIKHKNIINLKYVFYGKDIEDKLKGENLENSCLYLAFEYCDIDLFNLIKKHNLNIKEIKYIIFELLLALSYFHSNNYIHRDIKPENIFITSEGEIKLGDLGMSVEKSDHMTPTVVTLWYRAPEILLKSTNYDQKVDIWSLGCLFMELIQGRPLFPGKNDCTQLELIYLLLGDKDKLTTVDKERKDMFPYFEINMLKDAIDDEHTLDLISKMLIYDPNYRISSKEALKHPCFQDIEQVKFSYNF
# [7] = molecular target: Protein kinase 7 (PK7), Plasmodium falciparum 3D7 (PF3D7_0213400) (UniProt Q7YTF7); assay: inhibition of Plasmodium PK7 catalytic activity – biochemical, TCAMS antimalarial set, Kinase-Glo luminescence (AID 1159587); conditions: recombinant PfPK7, Kinase-Glo ATP depletion luminescence
# Sequence of Protein kinase 7 (PK7), Plasmodium falciparum 3D7 (PF3D7_0213400) (Q7YTF7 1-343): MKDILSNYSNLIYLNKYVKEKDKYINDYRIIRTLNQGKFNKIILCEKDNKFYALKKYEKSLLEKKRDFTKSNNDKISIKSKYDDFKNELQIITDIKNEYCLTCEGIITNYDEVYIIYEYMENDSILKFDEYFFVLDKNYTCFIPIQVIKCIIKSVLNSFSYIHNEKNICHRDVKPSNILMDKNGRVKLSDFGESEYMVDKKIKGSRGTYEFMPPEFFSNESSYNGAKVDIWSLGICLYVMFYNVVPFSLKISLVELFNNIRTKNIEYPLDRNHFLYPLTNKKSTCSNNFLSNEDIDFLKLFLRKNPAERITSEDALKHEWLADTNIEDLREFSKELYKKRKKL
# [8] = molecular target: Calcium-dependent protein kinase 4 (Plasmodium falciparum (isolate 3D7)) (UniProt Q8IBS5); assay: PfCDPK4 kinase inhibitors, biochemical, TCAMS library (AID 1159588; cut-off not given, nearly all actives have IC50 up to about 0.91 µM); conditions: recombinant PfCDPK4, Kinase-Glo ATP depletion luminescence
# Sequence of Calcium-dependent protein kinase 4 (Plasmodium falciparum (isolate 3D7)) (Q8IBS5 whole entry, looked up): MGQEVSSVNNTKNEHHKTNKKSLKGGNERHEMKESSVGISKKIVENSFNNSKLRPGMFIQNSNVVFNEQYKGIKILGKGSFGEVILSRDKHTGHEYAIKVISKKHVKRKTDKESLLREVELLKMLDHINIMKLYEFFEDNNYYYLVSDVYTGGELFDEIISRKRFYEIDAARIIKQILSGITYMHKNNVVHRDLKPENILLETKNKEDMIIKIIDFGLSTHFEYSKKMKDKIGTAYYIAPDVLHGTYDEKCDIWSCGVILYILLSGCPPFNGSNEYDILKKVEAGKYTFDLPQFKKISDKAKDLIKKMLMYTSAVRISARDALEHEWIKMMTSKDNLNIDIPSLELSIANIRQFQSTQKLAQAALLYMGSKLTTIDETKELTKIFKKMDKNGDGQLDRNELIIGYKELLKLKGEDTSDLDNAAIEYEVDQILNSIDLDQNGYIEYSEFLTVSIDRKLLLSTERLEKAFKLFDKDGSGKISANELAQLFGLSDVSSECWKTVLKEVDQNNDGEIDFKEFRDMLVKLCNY
SMILES,growth inhibition [1],inhibition [2],inhibition [3] [%],growth inhibition [4],outcome [5],outcome [6],outcome [7],outcome [8]
Nc1nc(N)c2c(ccc3c2ccn3C2C=CCCC2)n1 (stereo not given),65% (active),68% (active),-2,94% (active),inactive,inactive,inactive,inactive
NC(=O)C1CCN(Cc2ccc(-c3ccc(-c4nc5ccc(F)cc5[nH]4)cc3)cc2)CC1,100% (active),12%,7,101% (active),inactive,inactive,inactive,inactive
CCN(CCCN1CCCCC1)c1cc(C)nc(Nc2ccc(C(F)(F)F)cc2)n1,99% (active),26%,-3,102% (active),inactive,inactive,inactive,inactive
CC(C)c1ccc(NC(=O)c2ccc(C(=O)NC3CCN(Cc4ccccc4)CC3)cc2)cc1,7%,30%,-3,88% (active),inactive,inactive,inactive,inactive
Cc1ccccc1C1CCN(C2CCC(NC(=O)c3cc(-c4ccccc4)oc3C)CC2)CC1 (stereo not given),32%,46%,0,100% (active),inactive,inactive,inactive,inactive
Oc1cccc2ccc(Nc3ccccn3)nc12,93% (active),72% (active),3,99% (active),inactive,inactive,inactive,inactive
CC(C(=O)OCCOCn1cnc2c(=O)[nH]c(N)nc21)N(C)C(=O)OC(C)(C)C (stereo not given),-1%,28%,2,87% (active),inactive,inactive,inactive,inactive
CC(C)(C)Nc1cc(C(=O)N[C@@H](Cc2ccccc2)[C@H](O)CNC2CCOCC2)cc(N2CCCCS2(=O)=O)c1,98% (active),-5%,-1,99% (active),inactive,inactive,inactive,inactive
CN(C)c1ccc(CN2CCC(NC(=O)c3ccc(-c4ccc(N(C)C)cc4)s3)CC2)cc1,21%,24%,-2,93% (active),inactive,inactive,inactive,inactive
CCN1CCN(CCCNc2c3ccc(Cl)cc3nc3ccc(OC)cc23)CC1,100% (active),34%,-5,97% (active),inactive,inactive,inactive,inactive
CCc1cc(OC)ccc1C1CCN(CCCCNC(=O)c2ccc(NC(=O)c3ccc(Cl)cc3)cc2)CC1,61% (active),23%,6,95% (active),inactive,inactive,inactive,inactive
CC(C)CCC[C@@H]([C@@H](CC1CCCCC1)C(=O)N[C@@H](CCCCNC(=O)OCc1ccccc1)C(=O)Nc1nccs1)N(O)C=O,90% (active),-4%,3,98% (active),inactive,inactive,inactive,inactive
COc1ccc(CCC(C)(C)NCC(O)c2cccc(C(F)(F)F)c2)cc1 (stereo not given),98% (active),26%,3,99% (active),inactive,inactive,inactive,inactive
Fc1ccc(C=NNc2nc3ccccc3[nH]2)cc1,58% (active),-7%,-2,98% (active),inactive,inactive,inactive,inactive
Cc1[nH]c(C)c(-c2ccc(OCc3cc(C(F)(F)F)cc(C(F)(F)F)c3)nc2)c(=O)c1Cl,96% (active),19%,-1,98% (active),inactive,inactive,inactive,inactive
Cn1c(=O)c2cc(C(=O)NCCCN3CCCCCC3)sc2c2ccccc21,99% (active),32%,0,99% (active),inactive,inactive,inactive,inactive
CN1CCC(NCc2cccc(-c3ccc(S(=O)(=O)NCc4ccccc4)c(F)c3)c2)CC1,99% (active),94% (active),-8,99% (active),inactive,inactive,inactive,inactive
CS(=O)(=O)Nc1ccc2c(C3CCN(CCC4CCN(C(=O)/C=C/c5ccc(Cl)c(Cl)c5)CC4)CC3)c[nH]c2c1,63% (active),35%,-3,99% (active),inactive,inactive,inactive,inactive
COc1ccc2nccc(N3CCC(SCCNCc4cc5c(cn4)OCCO5)C3)c2n1 (stereo not given),100% (active),30%,2,101% (active),inactive,inactive,inactive,inactive
NC(N)=NN=Cc1cc2ccccc2c2ccccc12,63% (active),25%,4,100% (active),inactive,inactive,inactive,inactive

SMILES,growth inhibition [1],inhibition [2],inhibition [3] [%],growth inhibition [4],outcome [5],outcome [6],outcome [7],outcome [8]
CCCCCCN(C(=O)OCc1ccccc1)[C@@H]1CCN(C(=O)OC(C)(C)C)C[C@H]1C(=O)OCC,96% (active),9%,-6,96% (active),inactive,inactive,inactive,inactive
CCOc1ccc2nc(C)cc(NN=Cc3cccc([N+](=O)[O-])c3)c2c1,93% (active),7%,0,101% (active),inactive,inactive,inactive,inactive
CCCCCCCN1CC[C@@H](CCCc2ccnc3ccc(OC)cc23)[C@@H](CCN)C1,11%,50% (active),-5,102% (active),inactive,inactive,inactive,inactive
CCc1ccc(C2CCN(CCCCNC(=O)c3ccc(-c4ccc(Cl)cc4)cc3)CC2)c(O)c1,99% (active),48%,2,101% (active),inactive,inactive,inactive,inactive
O=C(Nc1nccs1)c1cn(-c2ccccc2)nc1-c1ccc(Cl)s1,18%,9%,0,96% (active),inactive,inactive,inactive,inactive
COc1ccc(O)cc1/C=N/Nc1ccnc2cc(Cl)ccc12,92% (active),-5%,3,103% (active),inactive,inactive,inactive,inactive
Cc1cc(Cl)c(S(=O)(=O)N(C)c2ccccc2)cc1OCC(=O)NC1CCCCC1,94% (active),3%,-3,99% (active),inactive,inactive,inactive,inactive
O=C(NCCCCCN1CCC(c2c[nH]c3ccccc23)CC1)c1ccc(-c2cccnc2)cc1,10%,29%,1,89% (active),inactive,inactive,inactive,inactive
Clc1ccc(C=NNc2ccnc3ccccc23)cc1,97% (active),5%,1,100% (active),inactive,inactive,inactive,inactive
O=C(Nc1ccc(Cl)cc1)c1ccc(CN2CCCN(CC3CCCCC3)CC2)cc1,42%,48%,0,92% (active),inactive,inactive,inactive,inactive
Cc1cc2nc(NC3=NC4(c5ccccn5)N=C(Nc5nc6cc(C)c(C)cc6[nH]5)NC4(c4ccccn4)N3)[nH]c2cc1C (stereo not given),62% (active),3%,-2,87% (active),inactive,inactive,inactive,inactive
CCOC(=O)N1CCC(NC(=O)c2ccc(C(C)(C)C)cc2OC)CC1,-5%,-7%,0,88% (active),inactive,inactive,inactive,inactive
Clc1ccc(Nc2nc3ccc(Cl)cc3nc2Nc2ccc(Cl)cc2)cc1,99% (active),79% (active),3,99% (active),inactive,inactive,inactive,inactive
CCCNCc1ccc(-c2ccc(CN(CCOC)C(=O)/C=C/c3ccccc3C)cc2)nc1,39%,13%,2,95% (active),inactive,inactive,inactive,inactive
CC(=O)Nc1ccc(C(=O)Nc2ccc(-c3cccc(-c4nc5ccc(F)cc5[nH]4)c3)cc2)cn1,84% (active),13%,-2,100% (active),inactive,inactive,inactive,inactive
CC(C)CNCc1ccc(OCc2cccc(COc3ccc(CNCC(C)C)cc3I)c2)c(I)c1,84% (active),23%,-4,98% (active),inactive,inactive,inactive,inactive
Cc1ccc(NC(=O)c2ccnc(N3CCN(c4ccncc4)CC3)c2)cc1F,12%,43%,-2,94% (active),inactive,inactive,inactive,inactive
O=C(NC1CCCc2ccccc21)[C@@H]1CCCN1C(=O)c1ccc(O)c(-c2cccc([N+](=O)[O-])c2)c1 (stereo not given in full),99% (active),-5%,5,99% (active),inactive,inactive,inactive,inactive
O=S(=O)(NCCN1CCCC1)c1ccc(-c2ccc(CNC3Cc4ccccc4C3)cc2)cc1F,75% (active),33%,-1,101% (active),inactive,inactive,inactive,inactive
Fc1ccc(-c2cc(NCCCn3ccnc3)nc(-c3cccnc3)n2)cc1,70% (active),11%,0,99% (active),inactive,inactive,inactive,inactive
